Rab9 promoter act – activators of Rab9 promoter. Huh7 Rab9 promoter-luciferase reporter, luminescence, 24 h. Potency, µM (top dose mostly 9.22 µM), most hits filed as activators. 320,000 compounds, 2.8% hits. AID 485297; further: nearly all actives have a fitted effect of over 60% in size
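Huh7 cells stably carrying Rab9 promoter–luciferase reporter, plated 1500 cells/well, compound added after 2 h and incubated 24 h at 37 °C; luciferase luminescence then read after 10 min with detection reagent.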
ELG1 repair inh – blocks ELG1-dependent DNA repair in HEK293T cells; HEK293T ELG1-luciferase reporter, luminescence, 16 h; DNA damage induced by 5-fluorouridine; Potency, µM (series often up to 46.1 µM), actives largely listed as inhibitors; AID 504467; 330,000 compounds, 2.3% hits; further: nearly all actives have a fitted effect of over 55% in size
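Step one: seed 2,000 cells per well. Step two: pin-transfer compound or DMSO alongside 5-fluorouridine. Step three: incubate 16 hr, 37 °C, 5% CO2. Step four: add ONE-Glo, wait 30 min, read luminescence.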
ELG1 genotox – induces genotoxicity in HEK293T cells with luciferase-tagged ELG1. HEK293T ELG1-luciferase reporter, luminescence, 16 h. Potency, µM (series often up to 46 µM), most hits filed as activators. 330,000 compounds, 1.3% hits. AID 504466; further: nearly all actives have a fitted effect of over 60% in size
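Genotoxicity was scored as increased ELG1-luciferase reporter signal, measured by ONE-Glo luminescence (30 min, room temperature). Compound or vehicle exposure of the HEK293T reporter cells lasted 16 hr at 37°C.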
SMN2 splice enh – enhancers of SMN2 splice variant expression; Potency, µM (series often up to 46.1 µM), most hits filed as activators; 210,000 compounds, 2.8% hits; HEK293 SMN2-luciferase splicing reporter, luminescence, 30-36 h; AID 1458; further: nearly all actives have a fitted effect of over 55% in size
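HEK293 cells carry an SMN2 […]–luciferase reporter in which exon 7 inclusion puts luciferase in frame. Cells were plated 10-12 h before compound addition, then incubated 30-36 h at 37C. ONE-Glo luminescence was read; sodium butyrate at 4.5 mM final served as control.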
NPC1 prom act – NPC1 promoter activation; Huh7 NPC1 promoter luciferase reporter, 24 h; Potency, µM (top dose mostly 9.22 µM), usual class: activators; 320,000 compounds, 2.4% hits; AID 485313; further: nearly all actives have a fitted effect of over 60% in size
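Readout is luciferase luminescence, reflecting NPC1 promoter activation in stably transfected Huh7 cells after 24 h compound exposure at 37 °C in reduced-serum medium with 10% FBS.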
FLuc modulator – firefly luciferase modulation, counter-screen for miR-21 project; AID 588342; purified FLuc, Km substrates, luminescence inhibition; P08659; 360,000 compounds, 6.9% hits; Potency, µM (highest dose often 57.5 µM), most hits filed as inhibitors; further: nearly all actives have a fitted effect of over 55% in size
Target sequence (P08659 whole entry, looked up): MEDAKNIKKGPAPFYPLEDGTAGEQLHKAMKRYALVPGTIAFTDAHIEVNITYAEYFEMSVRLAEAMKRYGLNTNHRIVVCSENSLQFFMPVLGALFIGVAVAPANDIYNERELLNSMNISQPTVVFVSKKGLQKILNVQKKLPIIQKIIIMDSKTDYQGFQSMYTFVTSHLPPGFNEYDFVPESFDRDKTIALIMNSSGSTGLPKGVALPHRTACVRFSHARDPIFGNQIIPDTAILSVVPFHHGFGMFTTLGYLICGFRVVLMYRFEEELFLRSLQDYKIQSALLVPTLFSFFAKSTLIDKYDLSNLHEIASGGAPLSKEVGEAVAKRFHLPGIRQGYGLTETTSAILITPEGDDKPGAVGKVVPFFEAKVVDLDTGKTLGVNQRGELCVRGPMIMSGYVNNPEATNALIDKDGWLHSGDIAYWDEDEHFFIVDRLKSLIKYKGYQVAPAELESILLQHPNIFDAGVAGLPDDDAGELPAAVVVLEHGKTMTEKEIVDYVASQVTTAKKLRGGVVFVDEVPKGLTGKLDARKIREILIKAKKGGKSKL
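Purified P. pyralis luciferase (10nM final) with 10uM D-luciferin and 10uM ATP (Km levels) in 50mM Tris acetate pH 7.5, 10mM Mg acetate, 0.01% Tween-20, 0.05% BSA; qHTS 6-point titration, ~60 µM downward; luminescence read.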
A number is an active result; [ ] = remark or other dose. Compounds with a hit are over-represented: about 9.4% of the library has one in this group of screens. The call rests on the fitted dose curve; in most records, active means well fitted curve in the direction sought with a large enough effect; inconclusive means small, poorly fitted or top-dose-only effect, or another doubt; inactive means no such curve, though single readings can be large; an effect the other way counts as inactive or inconclusive.

How did Nc1c(C(=O)Nc2ccc3c(c2)OCCO3)nnn1Cc1cccc(Cl)c1 do in these assays?
Rab9 promoter act: inconclusive; ELG1 repair inh: inconclusive; ELG1 genotox: inactive; NPC1 prom act: inconclusive; FLuc modulator: inconclusive

How did Cc1ccc(C(=O)Nc2ccc(S(=O)(=O)NC3=NCCCCC3)cc2)c(C)c1 do in these assays?
Rab9 promoter act: inactive; ELG1 repair inh: inactive; ELG1 genotox: inactive; NPC1 prom act: inactive; FLuc modulator: 12µM

How did CC(C)(C)c1ccc(Oc2ccc(NC(=O)c3ccccc3C(=O)O)cn2)cc1 do in these assays?
Rab9 promoter act: inactive; ELG1 repair inh: inactive; ELG1 genotox: inactive; NPC1 prom act: inactive; FLuc modulator: 19µM

Results for COc1cc(NC(=O)CSc2ncnc3scc(-c4ccccc4)c23)c(C(=O)O)cc1OC ?
Rab9 promoter act: inactive; ELG1 repair inh: inactive; ELG1 genotox: inactive; SMN2 splice enh: inactive; NPC1 prom act: inactive; FLuc modulator: 15µM

What do the screens show for `O=C(Nc1nnc(-c2cccs2)o1)c1ccco1`?
Rab9 promoter act: inactive; ELG1 repair inh: inconclusive; ELG1 genotox: inactive; SMN2 splice enh: inactive; NPC1 prom act: inactive; FLuc modulator: inconclusive

Results for O=C(Nc1cccc(-c2ccc(N3CCOCC3)nn2)c1)c1ccc(F)cc1F ?
Rab9 promoter act: 2.8µM; ELG1 repair inh: inconclusive; ELG1 genotox: inconclusive; NPC1 prom act: 2.8µM; FLuc modulator: 1.1µM

Results for CC(=NCC(=O)O)c1ccccc1 ?
SMN2 splice enh: inactive[9.22 µM]

Results for O=C(c1ccc(-c2ccc([N+](=O)[O-])cc2)o1)N1CCCCCCC1 ?
Rab9 promoter act: inconclusive; ELG1 repair inh: inconclusive; ELG1 genotox: inactive; NPC1 prom act: inconclusive; FLuc modulator: 10.7µM

How did C(=N\n1cnnc1)/c1cccs1 do in these assays?
Rab9 promoter act: inactive; ELG1 repair inh: inactive; ELG1 genotox: inactive; SMN2 splice enh: inconclusive; NPC1 prom act: inactive; FLuc modulator: inactive

What do the screens show for `O=C(O/N=C1\CCCc2ccccc21)c1ccc(F)cc1`?
Rab9 promoter act: inactive; ELG1 repair inh: inactive; ELG1 genotox: inconclusive; SMN2 splice enh: inactive; NPC1 prom act: inactive; FLuc modulator: 0.21µM

Results for CC(C)c1ccc(-c2noc(SCC(=O)N3CCCCC3)n2)cc1 ?
FLuc modulator: 2.39µM

How did COc1cc(-c2csc(N3CCOCC3)n2)cc(OC)c1OC do in these assays?
Rab9 promoter act: inactive; ELG1 repair inh: inactive; ELG1 genotox: inactive; SMN2 splice enh: inactive; NPC1 prom act: inactive; FLuc modulator: inactive

What do the screens show for `O=C(CC1CCCC1)Nc1ccc(Br)cc1`?
Rab9 promoter act: inconclusive; ELG1 repair inh: inconclusive; ELG1 genotox: inconclusive; NPC1 prom act: inconclusive; FLuc modulator: 16.9µM

What do the screens show for `COc1ccc(CC(=O)Nc2ccc(-c3csc(C)n3)cc2)cc1`?
Rab9 promoter act: inactive; ELG1 repair inh: inactive; ELG1 genotox: inactive; NPC1 prom act: inactive; FLuc modulator: inactive

Results for COc1ccc(C2=C/C(=C\c3ccccc3OC(C)=O)C(=O)O2)cc1 ?
Rab9 promoter act: inactive; ELG1 repair inh: inactive; ELG1 genotox: inactive; NPC1 prom act: inactive; FLuc modulator: inconclusive

What do the screens show for `CCc1ccccc1NC(=O)Cn1nc2c3cc(F)ccc3n(Cc3cccc(C)c3)cc-2c1=O`?
FLuc modulator: inactive

Results for O=C(NC1CCCCC1)C(=S)N1CCCC1 ?
Rab9 promoter act: inactive; ELG1 repair inh: inactive; ELG1 genotox: inactive; SMN2 splice enh: inactive; NPC1 prom act: inactive; FLuc modulator: inactive

Results for C/C(=N\NC(=O)c1ccco1)c1ccc(-c2ccccc2)cc1 ?
Rab9 promoter act: 3.55µM; ELG1 repair inh: inconclusive; ELG1 genotox: 9.2µM; NPC1 prom act: 3.16µM; FLuc modulator: 2.39µM

How did O=C(N/N=C/c1cccc2ccccc12)c1cccc(F)c1 do in these assays?
Rab9 promoter act: inactive; ELG1 repair inh: inconclusive; ELG1 genotox: inactive; NPC1 prom act: inactive; FLuc modulator: 21µM

What do the screens show for `CCCn1c(C)cc(C(=O)Cn2nnc3ccccc3c2=O)c1C`?
Rab9 promoter act: 0.89µM; ELG1 repair inh: inconclusive; ELG1 genotox: inconclusive; SMN2 splice enh: 13µM; NPC1 prom act: 1µM; FLuc modulator: 4.3µM

How did Cc1cccc(-c2nc3c4ccccc4nc(N4CCN(c5ccccc5F)CC4)n3n2)c1 do in these assays?
SMN2 splice enh: inactive; FLuc modulator: inactive

Results for COc1ccccc1C(=O)Nc1ccc2oc(-c3cccc4c(Br)cccc34)nc2c1 ?
SMN2 splice enh: inactive; FLuc modulator: inconclusive

How did COc1ccc(NC(=O)c2ccco2)cc1NC(=O)COc1ccccc1Cl do in these assays?
SMN2 splice enh: inactive; FLuc modulator: inactive

Results for CCCCC/C=C\C/C=C\C/C=C\CCCCCCC(=O)NCCCC(=O)O ?
SMN2 splice enh: inactive

What do the screens show for `COc1ccc(/C=C/C(=O)Nc2ccc(-n3nncc3-c3ccc(OC)c(OC)c3)cc2)cc1OC`?
Rab9 promoter act: inactive; ELG1 repair inh: inconclusive; ELG1 genotox: inactive; SMN2 splice enh: inconclusive; NPC1 prom act: inactive; FLuc modulator: inactive

What do the screens show for `CC(=O)c1cccc(NC(=O)Nc2cnn(Cc3ccc(Cl)cc3Cl)c2)c1`?
Rab9 promoter act: inactive; ELG1 repair inh: 26µM; ELG1 genotox: inactive; SMN2 splice enh: inactive; NPC1 prom act: inactive; FLuc modulator: inactive

What do the screens show for `Cc1oc(-c2ccc(C(=O)NCc3ccc(F)cc3)cc2)nc1CS(=O)c1ccccc1` (centres undefined)?
FLuc modulator: inactive

What do the screens show for `Cc1nn(-c2ccccc2)c2sc(C(=O)Nc3cccc(Br)c3)cc12`?
SMN2 splice enh: inactive; FLuc modulator: inactive

How did FC(F)Oc1ccc(-n2cc(-c3ccccc3)[n+]3c2CCCCC3)cc1 do in these assays?
Rab9 promoter act: inactive; ELG1 repair inh: 16.4µM; ELG1 genotox: inactive; NPC1 prom act: inactive; FLuc modulator: inactive

Results for CC1CCN(C(=O)CSCc2ccc(Cl)cc2)CC1 ?
Rab9 promoter act: 3.2µM; ELG1 repair inh: inconclusive; ELG1 genotox: 15µM; SMN2 splice enh: inconclusive; NPC1 prom act: inconclusive; FLuc modulator: 19µM

How did CC(C)CNS(=O)(=O)c1ccc(CCC(=O)N2CCN(c3ccc(F)cc3)CC2)cc1 do in these assays?
Rab9 promoter act: inactive; ELG1 repair inh: 11.6µM; ELG1 genotox: inactive; SMN2 splice enh: inactive; NPC1 prom act: inactive; FLuc modulator: inactive

How did COc1ccc(CN(C(=O)c2oc3cc(C)ccc3c2C)C2CCS(=O)(=O)C2)cc1OC (centres undefined) do in these assays?
Rab9 promoter act: inactive; ELG1 repair inh: 13µM; ELG1 genotox: inactive; NPC1 prom act: inactive; FLuc modulator: inactive

Results for CCSc1ccc(/C(N)=N/OC(=O)c2cccs2)cn1 ?
Rab9 promoter act: inconclusive; ELG1 repair inh: inconclusive; ELG1 genotox: 13µM; NPC1 prom act: inconclusive; FLuc modulator: 6.01µM

What do the screens show for `CC(C)(C)c1cc(NC(=O)C2CCCO2)no1` (centres undefined)?
Rab9 promoter act: inactive; ELG1 repair inh: inconclusive; ELG1 genotox: inconclusive; SMN2 splice enh: inconclusive; NPC1 prom act: inconclusive; FLuc modulator: 15µM

What do the screens show for `CCCCC/C=C\C/C=C\CCCCCCCCCC(=O)NCCCC(=O)O`?
SMN2 splice enh: inactive

Bioassay records (PubChem BioAssay)
